Screen size: about 69,000 compounds; about 8,600 (12%) showed an effect of 50% or more. What follows is part of a selection rich in strong results, with near analogues and random picks from the rest.

The assay relates to Plasmodium berghei. Nature of the assay: Screen against P. berghei liver stage (PbLuc), transformed with Luciferase, at 10uM. The conditions noted are these: tested at 10 uM. Format: functional, HepG2.
Consider `CC(O)CN1CCC(CNCc2ccccc2C(F)(F)F)CC1` (stereo not given), for which the INHIBITION is given as 0.24%.

For `CN(Cc1cnn(C)c1)C(=O)CCC(=O)c1ccc2c(c1)OCCO2`, the INHIBITION is on record as 5.48%.

As to `CC(C)NC(=O)C1CN(C(=O)COc2ccccc2)CC12CCOCC2` (stereo not given), the INHIBITION is on record as 24.1%.

As to `COCCNC(=O)c1nc(NS(=O)(=O)c2ccccc2)sc1C`, the INHIBITION turned out to be 17.7%.

With `c1cc(-c2nnn3c2COC(CNCc2nccs2)C3)ccn1` (stereo not given), the INHIBITION worked out at 32.4%.

In the case of `COc1ccc(-c2cc(C3CCCCCN3S(=O)(=O)N(C)C)on2)cc1` (stereo not given), the INHIBITION turned out to be 55.2%.

`Cc1ncc(C(=O)N2CCCC(n3nc(C)nc3C)C2)c(C(C)C)n1` (stereo not given): the INHIBITION is -3.15%.

On to `Cc1ccc(CN(CC(=O)NC2CCOCC2)c2ccc(F)cc2)o1`, for which the INHIBITION is given as 67.8%.

For the compound `CCCn1cc(C(=O)NCCC(=O)NC2CCCCC2)c(C)n1`, the INHIBITION is on record as -5.12%.

Regarding `CNc1nc2cn(C3CC(C)(C)NC(C)(C)C3)c(=O)c-2c[nH]1`, the INHIBITION is 25.1%.

As for `O=C1CN(C(=O)CN(CC2CCC2)CC(F)(F)F)CCN1`, the INHIBITION is on record as 31%.

Regarding `Cn1ccnc1CN1CCN(CC2CC2)[C@@H]2CS(=O)(=O)C[C@@H]21`, the INHIBITION is 56.7%.

Regarding `COc1ncnc2c1CCN(C(=O)Cc1cccc(F)c1)CC2`, the INHIBITION amounted to 52.6%.

In the case of `CCN(Cc1noc(C2CC2)n1)C(=O)c1onc2ccccc12`, the INHIBITION amounted to 48.1%.

For the compound `Cc1cc(C(=O)CN2CCN(c3cnccn3)CC2)c(C)n1C(C)C`, the INHIBITION stood at 17.7%.

Turning to `CN(Cc1cnn(C)c1)C(CO)c1cccc(Br)c1` (stereo not given), the INHIBITION was 49%.

With `CCc1nc(C2CCCN2C(=O)Cc2cccs2)no1` (stereo not given), the INHIBITION was 5.9%.

Take `Cc1cccc(C(=O)N2CCCC(Cc3cncc4ccccc34)C2)n1` (stereo not given): the INHIBITION is listed as -22.6%.

In the case of `Cc1nc(Nc2cnccn2)cc(C2CCN(c3ncccn3)C2)n1` (stereo not given), the INHIBITION was -17.7%.

As for `CCOc1ccc2[nH]c(=O)c(CN3CCC(O)CC3)cc2c1`, the INHIBITION is 20.2%.

Take `CCn1c(C)nnc1SCCNC(=O)c1sc(C(C)C)nc1C`: the INHIBITION came out at -12.1%.

In the case of `O=C(Cc1ccccn1)N1CCN(C(=O)CC2CCCCC2)CC1`, the INHIBITION stood at 13.6%.

Regarding `Cc1nc(CN2CCc3nc(N4CCCC4)nc(NC(C)C)c3C2)cs1`, the INHIBITION was 67.4%.

On to `COc1c(C(=O)N2CCOCC2)cnc2c1c(C)nn2C`, for which the INHIBITION was 2.59%.

On to `Cc1ccc(CN2CC[C@H]3[C@H]2CCN3S(=O)(=O)C2CC2)cc1`, for which the INHIBITION is given as 8.85%.

Regarding `CCc1cc(NC(=O)C2CCCN(C(=O)c3ccncc3)C2)[nH]n1` (stereo not given), the INHIBITION came to 8.86%.

On to `Cc1nnc(Nc2cccc(C3CCCN(Cc4ncc[nH]4)C3)n2)s1` (stereo not given), for which the INHIBITION stood at 62.9%.

Take `Cc1nc(C)n(CC2CCCN2CCOc2ccccc2C#N)n1` (stereo not given): the INHIBITION turned out to be 17.4%.

As to `CN(Cc1ccc(N2CCCCC2)cc1)Cc1noc(C(C)(C)C)n1`, the INHIBITION was 78.5%.

For `OC(CN1CCN(Cc2ccc(F)c(F)c2)CC1)C1CC1` (stereo not given), the INHIBITION amounted to -48.4%.

Take `COc1ccc2[nH]c(=O)c(CN(C)C(C)c3ccccn3)cc2c1` (stereo not given): the INHIBITION was -3.55%.

Take `Cc1ccc(Br)c(S(=O)(=O)NCc2ccnn2C)c1`: the INHIBITION stood at -24.4%.

On to `CC(C)Cc1noc(CN2CCN(C(=O)c3cccs3)CC2)n1`, for which the INHIBITION is 0.891%.

Turning to `Cc1cc(N2CCCN(C(=O)Cc3ccc(O)c(Cl)c3)CC2)ccn1`, the INHIBITION is 65.1%.

For `CC(C)(C)c1nc(CN2CCCC(Cn3cncn3)C2)cs1` (stereo not given), the INHIBITION is 61.7%.

`Cc1cnc(C)c(N2CC[C@H](N3CCOCC3)[C@H](CCCO)C2)n1`: the INHIBITION turned out to be -12.4%.

In the case of `COCCCNc1c(-c2ccc(Cl)cc2)c(=O)c1=O`, the INHIBITION worked out at 60.8%.

For the compound `CC(C)(C)c1cnc(CN2CCC(NC(=O)C3CCOCC3)CC2)o1`, the INHIBITION is 30.8%.

As for `O=C1CCC(=O)N1CCN1CCN(c2cc(F)ccc2F)CC1`, the INHIBITION is 79.1%.

For `CCn1ccnc1CN(C)C(=O)Cn1ccc2ccccc2c1=O`, the INHIBITION amounted to 3.04%.

Take `CCN(CCO)C(=O)C1CCC(=O)N(CCc2cccc(F)c2)C1` (stereo not given): the INHIBITION came to 43.7%.

Consider `CC(C)CC(CC(C)C)NC(=O)c1ccn(C)c(=O)c1`, for which the INHIBITION was 1.51%.

Regarding `Cc1cc(N2CCOC(c3ccc(C(N)=O)cn3)C2)ncn1` (stereo not given), the INHIBITION is listed as 36.9%.

Turning to `CCS(=O)(=O)N1CCN(Cc2cccnc2)c2nc(C)ccc2C1`, the INHIBITION was found to be 38.1%.

Take `COc1ccnc(CN2CCC=C(C(C)NC(C)=O)C2)c1OC` (stereo not given): the INHIBITION came out at 36.2%.

As to `CCn1cnnc1CNC(=O)N1CCOCC1`, the INHIBITION is given as -4.1%.

As for `O=C(CN1CCS(=O)(=O)CC1)NC1CCCOc2ccccc21` (stereo not given), the INHIBITION is 63.6%.

Turning to `O=C(c1cnccn1)N1CCCC2(CCN(Cc3ccsc3)C2)C1` (stereo not given), the INHIBITION was -15.2%.

On to `CC(=O)OC1CN(c2nc3c(C(F)(F)F)cccc3s2)C1`, for which the INHIBITION is recorded as -107%.

`NC(=O)c1c(NC(=O)CCC(=O)O)sc2c1CCc1ccccc1-2`: the INHIBITION is on record as -13%.

For `CCCC(NC(=O)c1cncc(C)c1)c1nnn[nH]1` (stereo not given), the INHIBITION is 23.5%.

Take `CC(NC(=O)NCc1ccc(Cl)s1)c1ccccn1` (stereo not given): the INHIBITION worked out at 17.7%.

For the compound `Cc1nnc(-c2cccc(C#N)c2)n1C1CCCN(C(C)C)C1=O` (stereo not given), the INHIBITION worked out at -18.9%.

On to `Cc1noc(C2CCCN(C(=O)c3cc(Cl)cn3C)C2)n1` (stereo not given), for which the INHIBITION was found to be 46.4%.

For `Cc1nc(-c2ccc(F)cc2)nc2c1CCN(C(=O)CN(C)C)CC2`, the INHIBITION is reported as 37.9%.

The values above are taken from ChEMBL document CHEMBL4513216, “Probing the Open Global Health Chemical Diversity Library for Multistage-Active Starting Points for Next-Generation Antimalarials” (ACS Infect Dis, 2020).
